# According to the supplement of paper PMC4466140:
# Experiments:
# Test in all cases: SPOT peptide array binding signal intensity (averaged, normalized) (arbitrary units (background-subtracted, floor 0; scale differs between SH3 domains)); higher = stronger binding of the SH3 domain to the peptide
# AgAbp1 = target: AgAbp1
# Procedure, shortened: (§1)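 Four yeast species supplied the SH3 domains, which were expressed as GST fusions in E. coli BL21(DE3) and purified on glutathione Sepharose. Incubation with cellulose membranes carrying synthetic 15-mer peptides, cysteines exchanged for serines, ran overnight at 4°C at 10 μg/ml in TBS-based blocking buffer. Binding signal is reported as normalized, background-subtracted spot intensity averaged over replicates, in arbitrary units not shared between domains.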
# AgBbc1 = target: AgBbc1
# Procedure, shortened: as §1
# AgBem1-D1 = target: AgBem1-D1
# Procedure, shortened: as §1
# AgBzz1-D1 = target: AgBzz1-D1
# Procedure, shortened: as §1
# AgBzz1-D2 = target: AgBzz1-D2
# Procedure, shortened: as §1
# AgCyk3 = target: AgCyk3
# Procedure, shortened: as §1
# AgFus1 = target: AgFus1
# Procedure, shortened: as §1
# AgHof1 = target: AgHof1
# Procedure, shortened: as §1
# AgHse1 = target: AgHse1
# Procedure, shortened: as §1
# AgLsb1 = target: AgLsb1
# Procedure, shortened: as §1
# AgLsb4 = target: AgLsb4
# Procedure, shortened: as §1
# AgMyo5 = target: AgMyo5
# Procedure, shortened: as §1
# AgNbp2 = target: AgNbp2
# Procedure, shortened: as §1
# AgRvs167 = target: AgRvs167
# Procedure, shortened: as §1
# AgSho1 = target: AgSho1
# Procedure, shortened: as §1
# AgSla1-D1-D2 = target: AgSla1-D1-D2
# Procedure, shortened: as §1
# AgSla1-D3 = target: AgSla1-D3
# Procedure, shortened: as §1
# CaAbp1-D1 = target: CaAbp1-D1
# Procedure, shortened: as §1
# CaAbp1-D2 = target: CaAbp1-D2
# Procedure, shortened: as §1
# CaBbc1 = target: CaBbc1
# Procedure, shortened: as §1
# CaBem1-D1 = target: CaBem1-D1
# Procedure, shortened: as §1
# CaBzz1-D1 = target: CaBzz1-D1
# Procedure, shortened: as §1
# CaBzz1-D2 = target: CaBzz1-D2
# Procedure, shortened: as §1
# CaCyk3 = target: CaCyk3
# Procedure, shortened: as §1
# CaFus1 = target: CaFus1
# Procedure, shortened: as §1
# CaHof1 = target: CaHof1
# Procedure, shortened: as §1
# CaHse1 = target: CaHse1
# Procedure, shortened: as §1
# CaLsb1 = target: CaLsb1
# Procedure, shortened: as §1
# CaLsb4 = target: CaLsb4
# Procedure, shortened: as §1
# CaMyo5 = target: CaMyo5
# Procedure, shortened: as §1
# CaNbp2 = target: CaNbp2
# Procedure, shortened: as §1
# CaRvs167 = target: CaRvs167
# Procedure, shortened: as §1
# CaRvs167-3 = target: CaRvs167-3
# Procedure, shortened: as §1
# CaSho1 = target: CaSho1
# Procedure, shortened: as §1
# CaSla1-D1-D2 = target: CaSla1-D1-D2
# Procedure, shortened: as §1
# CaSla1-D3 = target: CaSla1-D3
# Procedure, shortened: as §1
# ScAbp1 = target: ScAbp1
# Procedure, shortened: as §1
# ScBbc1 = target: ScBbc1
# Procedure, shortened: as §1
# ScBem1-D1 = target: ScBem1-D1
# Procedure, shortened: as §1
# ScBzz1-D1 = target: ScBzz1-D1
# Procedure, shortened: as §1
# ScBzz1-D2 = target: ScBzz1-D2
# Procedure, shortened: as §1
# ScCyk3 = target: ScCyk3
# Procedure, shortened: as §1
# ScFus1 = target: ScFus1
# Procedure, shortened: as §1
# ScHof1 = target: ScHof1
# Procedure, shortened: as §1
# ScHse1 = target: ScHse1
# Procedure, shortened: as §1
# ScLsb1 = target: ScLsb1
# Procedure, shortened: as §1
# ScLsb2 = target: ScLsb2
# Procedure, shortened: as §1
# ScLsb3 = target: ScLsb3
# Procedure, shortened: as §1
# ScLsb4 = target: ScLsb4
# Procedure, shortened: as §1
# ScMyo3 = target: ScMyo3
# Procedure, shortened: as §1
# ScMyo5 = target: ScMyo5
# Procedure, shortened: as §1
# ScNbp2 = target: ScNbp2
# Procedure, shortened: as §1
# ScPex13 = target: ScPex13
# Procedure, shortened: as §1
# ScRvs167 = target: ScRvs167
# Procedure, shortened: as §1
# ScSho1 = target: ScSho1
# Procedure, shortened: as §1
# ScSla1-D1-D2 = target: ScSla1-D1-D2
# Procedure, shortened: as §1
# ScSla1-D3 = target: ScSla1-D3
# Procedure, shortened: as §1
# SpAbp1-D1 = target: SpAbp1-D1
# Procedure, shortened: as §1
# SpBbc1 = target: SpBbc1
# Procedure, shortened: as §1
# SpBzz1-D1 = target: SpBzz1-D1
# Procedure, shortened: as §1
# SpBzz1-D2 = target: SpBzz1-D2
# Procedure, shortened: as §1
# SpCyk3 = target: SpCyk3
# Procedure, shortened: as §1
# SpHof1 = target: SpHof1
# Procedure, shortened: as §1
# SpHof1-2 = target: SpHof1-2
# Procedure, shortened: as §1
# SpHof1-3 = target: SpHof1-3
# Procedure, shortened: as §1
# SpHse1 = target: SpHse1
# Procedure, shortened: as §1
# SpLsb1 = target: SpLsb1
# Procedure, shortened: as §1
# SpLsb4 = target: SpLsb4
# Procedure, shortened: as §1
# SpMyo1 = target: SpMyo1
# Procedure, shortened: as §1
# SpNbp2 = target: SpNbp2
# Procedure, shortened: as §1
# SpPex13 = target: SpPex13
# Procedure, shortened: as §1
# SpRvs167 = target: SpRvs167
# Procedure, shortened: as §1
# SpSla1-D1-D2 = target: SpSla1-D1-D2
# Procedure, shortened: as §1
# SpSla1-D3 = target: SpSla1-D3
# Procedure, shortened: as §1
binder,measurement,setting,value
LLRRTIPKRPFYHVL,SPOT peptide array binding signal intensity,AgAbp1,66.5
same,SPOT peptide array binding signal intensity,AgBbc1,73.8
same,SPOT peptide array binding signal intensity,AgBem1-D1,44.5
same,SPOT peptide array binding signal intensity,AgBzz1-D1,13
same,SPOT peptide array binding signal intensity,AgBzz1-D2,200
same,SPOT peptide array binding signal intensity,AgCyk3,≤ 0
same,SPOT peptide array binding signal intensity,AgFus1,295
same,SPOT peptide array binding signal intensity,AgHof1,11.5
same,SPOT peptide array binding signal intensity,AgHse1,828
same,SPOT peptide array binding signal intensity,AgLsb1,1
same,SPOT peptide array binding signal intensity,AgLsb4,79
same,SPOT peptide array binding signal intensity,AgMyo5,≤ 0
same,SPOT peptide array binding signal intensity,AgNbp2,121
same,SPOT peptide array binding signal intensity,AgRvs167,4.5
same,SPOT peptide array binding signal intensity,AgSho1,59
same,SPOT peptide array binding signal intensity,AgSla1-D1-D2,108
same,SPOT peptide array binding signal intensity,AgSla1-D3,0.5
same,SPOT peptide array binding signal intensity,CaAbp1-D1,604
same,SPOT peptide array binding signal intensity,CaAbp1-D2,775
same,SPOT peptide array binding signal intensity,CaBbc1,427
same,SPOT peptide array binding signal intensity,CaBem1-D1,8.5
same,SPOT peptide array binding signal intensity,CaBzz1-D1,71.5
same,SPOT peptide array binding signal intensity,CaBzz1-D2,39.5
same,SPOT peptide array binding signal intensity,CaCyk3,156
same,SPOT peptide array binding signal intensity,CaFus1,314
same,SPOT peptide array binding signal intensity,CaHof1,0.5
same,SPOT peptide array binding signal intensity,CaHse1,22
same,SPOT peptide array binding signal intensity,CaLsb1,0.5
same,SPOT peptide array binding signal intensity,CaLsb4,94.5
same,SPOT peptide array binding signal intensity,CaMyo5,0.5
same,SPOT peptide array binding signal intensity,CaNbp2,262
same,SPOT peptide array binding signal intensity,CaRvs167,48.2
same,SPOT peptide array binding signal intensity,CaRvs167-3,92
same,SPOT peptide array binding signal intensity,CaSho1,608
same,SPOT peptide array binding signal intensity,CaSla1-D1-D2,140
same,SPOT peptide array binding signal intensity,CaSla1-D3,3
same,SPOT peptide array binding signal intensity,ScAbp1,23.5
same,SPOT peptide array binding signal intensity,ScBbc1,25.5
same,SPOT peptide array binding signal intensity,ScBem1-D1,7
same,SPOT peptide array binding signal intensity,ScBzz1-D1,3.5
same,SPOT peptide array binding signal intensity,ScBzz1-D2,13
same,SPOT peptide array binding signal intensity,ScCyk3,26
same,SPOT peptide array binding signal intensity,ScFus1,307
same,SPOT peptide array binding signal intensity,ScHof1,1.5
same,SPOT peptide array binding signal intensity,ScHse1,898
same,SPOT peptide array binding signal intensity,ScLsb1,44.2
same,SPOT peptide array binding signal intensity,ScLsb2,13
same,SPOT peptide array binding signal intensity,ScLsb3,855
same,SPOT peptide array binding signal intensity,ScLsb4,18.5
same,SPOT peptide array binding signal intensity,ScMyo3,0.5
same,SPOT peptide array binding signal intensity,ScMyo5,≤ 0
same,SPOT peptide array binding signal intensity,ScNbp2,343
same,SPOT peptide array binding signal intensity,ScPex13,110
same,SPOT peptide array binding signal intensity,ScRvs167,612
same,SPOT peptide array binding signal intensity,ScSho1,357
same,SPOT peptide array binding signal intensity,ScSla1-D1-D2,146
same,SPOT peptide array binding signal intensity,ScSla1-D3,2
same,SPOT peptide array binding signal intensity,SpAbp1-D1,402
same,SPOT peptide array binding signal intensity,SpBbc1,5
same,SPOT peptide array binding signal intensity,SpBzz1-D1,76
same,SPOT peptide array binding signal intensity,SpBzz1-D2,≤ 0
same,SPOT peptide array binding signal intensity,SpCyk3,≤ 0
same,SPOT peptide array binding signal intensity,SpHof1,73
same,SPOT peptide array binding signal intensity,SpHof1-2,3.25
same,SPOT peptide array binding signal intensity,SpHof1-3,401
same,SPOT peptide array binding signal intensity,SpHse1,372
same,SPOT peptide array binding signal intensity,SpLsb1,36.5
same,SPOT peptide array binding signal intensity,SpLsb4,463
same,SPOT peptide array binding signal intensity,SpMyo1,0.5
same,SPOT peptide array binding signal intensity,SpNbp2,181
same,SPOT peptide array binding signal intensity,SpPex13,1.5
same,SPOT peptide array binding signal intensity,SpRvs167,227
same,SPOT peptide array binding signal intensity,SpSla1-D1-D2,≤ 0
same,SPOT peptide array binding signal intensity,SpSla1-D3,11
